# Data taken from PubChem BioAssay (EPA / NIEHS).
# “And” between values parts separate entries of the source, which are not always exact repeats. Equal entries are not always repeated. The source made the active and inactive calls. Rule for the calls: active = hit-call score of the fitted dose curve at least 0.9, where 1 is the maximum; inactive = score below 0.9.
# Read-out: Monokine induced gamma interferon (MIG), CXCL9 (gene 4283)
# Assay: BSK_BE3C_MIG: BioMAP Diversity Plus: BE3C Assay for Monokine induced gamma interferon (MIG) Biomarker Activity (AID 2283035);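 for outcome: MIG protein measured by ELISA in BE3C cultures after 24 h of dosing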
# Details: primary human bronchial epithelial cells; actives raise or lower the signal
# Outline: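 MIG level was determined by ELISA after 24 h chemical treatment of primary human bronchial epithelial cells. Values were fitted bidirectionally with DMSO as the negative control and activity baseline.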
Compound,outcome,AC50
O=P(O)(O)CCC(F)(F)C(F)(F)C(F)(F)C(F)(F)C(F)(F)C(F)(F)C(F)(F)C(F)(F)F,inactive,
CCC(C)c1ccccc1O (configuration not stated),inactive,
O=C(O)C(F)(F)OC(F)(F)C(F)(F)OC(F)(F)C(F)(F)OC(F)(F)C(F)(F)C(F)(F)C(F)(F)F,,4.58 µM (active) and 4.77 µM (active)
CCCCCCCCCCCCCCC,inactive,
O=C1NS(=O)(=O)c2ccccc21,inactive,
C[C@]12CC[C@@H]3c4ccc(O)cc4CC[C@H]3[C@@H]1C[C@@H](O)[C@@H]2O,inactive,
CCOC(=O)CN[C@@H](C(=O)N1CC[C@H]1C(=O)NCc1ccc(/C(N)=N/O)cc1)C1CCCCC1,inactive,
CCCCC(CC)C(=O)OCCOCCOCCOCCOC(=O)C(CC)CCCC (configuration not stated),inactive,
Clc1ccc(Nc2nnc(Cc3ccncc3)c3ccccc23)cc1,inactive,
Cc1cccc2c1ccc1ccccc12,inactive,
CC(C)(C)c1ccc(O)c(O)c1,inactive,
CN(C)c1ccc(C(=C2C=CC(=[N+](C)C)C=C2)c2ccccc2)cc1,,0.561 µM (active)
O=P(O)(O)CCC(F)(F)C(F)(F)C(F)(F)C(F)(F)C(F)(F)C(F)(F)F,inactive,
O=S(=O)(O)C(F)(F)C(F)(F)C(F)(F)C(F)(F)C(F)(F)C(F)(F)C(F)(F)C(F)(F)C(F)(F)C(F)(F)F,inactive,
O=C(NO)c1ccccc1,inactive,
CC[N+](CC)(CC)Cc1ccccc1,inactive,
O=C(c1ccccc1)c1ccccc1,inactive,
OCC(F)(F)C(F)(F)C(F)(F)C(F)(F)C(F)(F)C(F)(F)C(F)(F)C(F)(F)C(F)(F)C(F)(F)C(F)(F)F,inactive,
O=C1OC2(c3ccccc31)c1cc(I)c(O)c(I)c1Oc1c2cc(I)c(O)c1I,,19.9 µM (active)

Compound,outcome,AC50
Cc1[nH]nc2c1N=C(c1ccccc1Cl)c1cc([N+](=O)[O-])ccc1N2,,19.3 µM (active)
O=C(NCc1ncc(C(F)(F)F)cc1Cl)c1c(Cl)cccc1Cl,inactive,
N=C(N)c1ccc(OCCCCCOc2ccc(C(=N)N)cc2)cc1,inactive,
C=CC(C)(CCC=C(C)C)OC(C)=O (configuration not stated),inactive,
CCCCCCCCCCCCCCCCCC[N+](C)(C)Cc1ccccc1,,5.77 µM (active)
O=C(O)CCC(F)(F)C(F)(F)C(F)(F)C(F)(F)C(F)(F)C(F)(F)F,inactive,
Oc1ccc(Cc2ccccc2O)cc1,inactive,
CCCCC=O,inactive,
CN(CCO)S(=O)(=O)C(F)(F)C(F)(F)C(F)(F)C(F)(F)C(F)(F)C(F)(F)C(F)(F)C(F)(F)F,inactive,
COCN(COC)c1nc(N(COC)COC)nc(N(COC)COC)n1,inactive,
O=C1c2ccc(O)c(O)c2C(=O)c2c(O)ccc(O)c21,inactive,
OCCN1CN(CCO)CN(CCO)C1,inactive,
CCCCc1oc2ccccc2c1C(=O)c1cc(I)c(OCCN(CC)CC)c(I)c1,,23.3 µM (active)
O=C(O)CCC(F)(F)C(F)(F)C(F)(F)C(F)(F)C(F)(F)F,inactive,
CN(Cc1cnc2nc(N)nc(N)c2n1)c1ccc(C(=O)N[C@@H](CCC(=O)O)C(=O)O)cc1,inactive,
O=C(CC(=O)C(F)(F)C(F)(F)C(F)(F)F)c1cccs1,,24.6 µM (active) and 42 µM (active)
CS(=O)(=O)c1ccc([C@@H](CC2CCCC2)C(=O)Nc2cnccn2)cc1Cl,inactive,
CC1=NN(c2ccccc2)C(=O)C1,inactive,
